PubChem BioAssay AID2284357 (EPA ToxCast)
Records with an inconclusive call do not appear. Activity calls are given as the source filed them. The calls were made as follows: active = hit-call score of the fitted dose curve at least 0.9, where 1 is the maximum; inconclusive = response in the unintended direction; inactive = score below 0.9.

What follows are compounds tested on zebrafish Androgen Receptor (AR), gene 100005148 (assay: ATG_zfAR_EcoTox2: Attagene TRANS-FACTORIAL EcoTox-2 HepG2 Assay for zebrafish Androgen Receptor (AR)).
Procedure: ATG_EcoTox2 is a cell-based, multiplexed assay created by modifying the existing Attagene TRANS-FACTORIAL system to include a panel of nuclear receptors from some or all the following species: human (Homo sapiens), african clawed frog (Xenopus laevis), rainbow trout (Oncorhynchus mykiss), japanese medaka (Oryzias latipes), and zebrafish (Danio rerio). The ECOTOX2-FACTORIAL format uses HepG2, a human liver cell line, with measurements taken at 24 hours after chemical dosing in a 24-well plate. ATG_zfAR_EcoTox2 is one of 29 assay components calculated in the ATG_EcoTox2 assay. It is designed to make measurements of mRNA induction, a form of inducible reporter, as detected with fluorescence intensity signals by Reverse transcription polymerase chain reaction (RT-PCR) and Capillary electrophoresis technology.The assay endpoint ATG_zfAR_EcoTox2 was analyzed in the positive analysis fitting direction relative to DMSO as the negative control and baseline of activity. Using a type of inducible reporter, measures of mRNA for gain-of-signal activity can be used to understand the reporter gene at the transcription factor-level as they relate to the gene AR. Furthermore, this assay endpoint can be referred to as a primary readout, because this assay has produced multiple assay endpoints where this one serves a reporter gene function. To generalize the intended target to other relatable targets, this assay endpoint is annotated to the nuclear receptor intended target family, where the subfamily is steroidal.
Human liver HepG2 cells are transiently transfected with multiple reporter transcription units (MRTUs) in 6-well plates using FuGene 6 reagent (Roche; 3 ml FuGene/1 mg DNA). The MRTU constructs are regulated by a cis-regulating element (promoter). Each RTU expresses a GAL4-UAS that regulates the transcription of a nearby target reporter gene sequence. A major difference between the CIS and TRANS system is that in CIS activities of endogenous TFs are measured, whereas the TRANS assay evaluates changes in activities of exogenous, chimeric NR-Gal4 proteins. […] At the end of 24 hour incubation, total RNA was isolated using TriZol reagent (Invitrogen). The isolated RNA is then reverse-transcribed using oligo(dT) primer and Mo-MLV reverse transcriptase (Invitrogen) with DNAse I (Ambion) treatment for 30 min. The one-tenth of the produced cDNA was amplified by PCR using Taq DNA polymerase (Invitrogen) and two reporter sequence-specific primers. […] The fragments were purified using Qiaquick PCR columns (Qiagen), analyzed on an ABI 3130xL genetic analyzer (Applied Biosystems) with peak positions identified by using a set of X-rhodamine (ROX)-labeled MapMarker1000 molecular weight standards (BioVentures). […]

| Structure (SMILES) | outcome |
| --- | --- |
| O=C(O)C(F)(F)C(F)(F)C(F)(F)C(F)(F)C(F)(F)C(F)(F)C(F)(F)F | inactive |
| O=S(=O)(O)C(F)(F)C(F)(F)C(F)(F)C(F)(F)C(F)(F)C(F)(F)F | inactive |
| CCCCOCN(C(=O)CCl)c1c(CC)cccc1CC | inactive |
| O=P(Oc1ccccc1)(Oc1ccccc1)Oc1ccccc1 | inactive |
